Columns and labels:
Assay in all cases: DAPPL (digital affinity profiling via proximity ligation, sequencing); 10 mM Tris-HCl pH 7.5, 50 mM NaCl, 1 mM DTT, 4% glycerol, room temperature, 30 min; GST-TFs on glutathione beads, 16-mer random dsDNA library, 0.1% formaldehyde crosslink after washing; high values mean tight binding
Conditions in all cases: protein: recombinant; tags: N-terminal GST; dsDNA, one strand shown
[1] = biological target: T1, FLI1 (Homo sapiens, UniProt Q01543 1-452)
T1 sequence: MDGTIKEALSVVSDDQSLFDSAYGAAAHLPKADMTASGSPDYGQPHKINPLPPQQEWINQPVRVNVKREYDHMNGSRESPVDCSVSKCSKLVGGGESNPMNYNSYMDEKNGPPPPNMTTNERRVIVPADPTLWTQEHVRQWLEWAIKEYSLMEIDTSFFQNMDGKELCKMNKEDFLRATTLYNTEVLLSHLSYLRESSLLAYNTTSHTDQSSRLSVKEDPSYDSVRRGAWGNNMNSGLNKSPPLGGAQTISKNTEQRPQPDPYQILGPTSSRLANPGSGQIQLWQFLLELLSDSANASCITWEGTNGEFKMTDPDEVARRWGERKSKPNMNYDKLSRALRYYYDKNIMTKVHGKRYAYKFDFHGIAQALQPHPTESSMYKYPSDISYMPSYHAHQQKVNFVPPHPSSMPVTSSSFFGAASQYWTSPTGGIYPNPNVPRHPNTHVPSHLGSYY
Method in brief: (§1)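 GST fusions of human transcription factors were expressed in yeast and captured with glutathione beads. Once given DNA barcodes and pooled alongside a tag-only sample, they were incubated for 30 min at room temperature with 200 nmole of a random double-stranded 16-mer DNA library in Tris/NaCl/DTT/glycerol buffer, then washed, crosslinked (0.1% formaldehyde), proximity-ligated, PCR-amplified and sequenced on an Illumina NextSeq500. The binding signal of each hexamer is its read frequency for a factor divided by its frequency for the tag-only sample.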

[2] = biological target: T2, ELK1 (Homo sapiens, UniProt P19419 1-428)
T2 sequence: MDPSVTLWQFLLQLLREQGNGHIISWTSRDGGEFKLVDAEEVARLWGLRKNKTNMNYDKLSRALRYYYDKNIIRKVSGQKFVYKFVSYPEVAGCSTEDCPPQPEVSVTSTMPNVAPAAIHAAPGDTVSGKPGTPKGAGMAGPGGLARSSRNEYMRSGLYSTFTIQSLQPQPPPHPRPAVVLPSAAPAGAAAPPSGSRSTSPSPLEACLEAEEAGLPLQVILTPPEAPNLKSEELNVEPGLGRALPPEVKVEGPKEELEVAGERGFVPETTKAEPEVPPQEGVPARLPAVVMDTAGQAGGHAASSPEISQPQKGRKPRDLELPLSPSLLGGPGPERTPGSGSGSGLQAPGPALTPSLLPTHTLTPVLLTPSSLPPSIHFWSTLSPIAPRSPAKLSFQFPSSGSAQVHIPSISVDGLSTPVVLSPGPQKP
Method in brief: as §1

[3] = biological target: T3, GABPA (Homo sapiens, UniProt Q06546 1-454)
T3 sequence: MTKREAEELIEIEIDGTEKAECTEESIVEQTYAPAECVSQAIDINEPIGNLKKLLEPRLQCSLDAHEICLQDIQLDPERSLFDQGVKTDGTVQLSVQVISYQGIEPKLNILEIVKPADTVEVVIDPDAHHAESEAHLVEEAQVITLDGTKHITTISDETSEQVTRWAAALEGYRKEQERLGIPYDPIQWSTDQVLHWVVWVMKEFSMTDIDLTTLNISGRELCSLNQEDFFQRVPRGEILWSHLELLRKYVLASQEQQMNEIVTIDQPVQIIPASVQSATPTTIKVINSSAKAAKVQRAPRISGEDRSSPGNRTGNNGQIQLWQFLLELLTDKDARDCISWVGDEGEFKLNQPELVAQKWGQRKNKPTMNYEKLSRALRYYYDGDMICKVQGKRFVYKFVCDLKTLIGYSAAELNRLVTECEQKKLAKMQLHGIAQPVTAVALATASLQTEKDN
Method in brief: as §1

[4] = biological target: T4, ERG (Homo sapiens, UniProt P11308 1-479)
T4 sequence: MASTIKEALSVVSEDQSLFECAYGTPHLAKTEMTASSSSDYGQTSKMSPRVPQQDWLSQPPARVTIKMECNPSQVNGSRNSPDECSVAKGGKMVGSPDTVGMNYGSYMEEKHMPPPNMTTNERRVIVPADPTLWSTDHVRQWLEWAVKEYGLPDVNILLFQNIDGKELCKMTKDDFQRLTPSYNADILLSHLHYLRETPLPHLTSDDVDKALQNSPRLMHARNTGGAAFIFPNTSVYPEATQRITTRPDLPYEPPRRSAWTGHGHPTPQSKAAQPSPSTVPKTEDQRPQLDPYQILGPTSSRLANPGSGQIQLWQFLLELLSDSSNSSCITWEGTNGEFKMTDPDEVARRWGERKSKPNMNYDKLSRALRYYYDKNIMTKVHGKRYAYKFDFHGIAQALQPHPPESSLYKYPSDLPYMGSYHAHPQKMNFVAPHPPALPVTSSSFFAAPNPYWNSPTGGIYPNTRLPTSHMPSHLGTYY
Method in brief: as §1

[5] = biological target: ELF1 (Homo sapiens, UniProt P32519 1-619)
Chain of ELF1 (P32519 whole entry): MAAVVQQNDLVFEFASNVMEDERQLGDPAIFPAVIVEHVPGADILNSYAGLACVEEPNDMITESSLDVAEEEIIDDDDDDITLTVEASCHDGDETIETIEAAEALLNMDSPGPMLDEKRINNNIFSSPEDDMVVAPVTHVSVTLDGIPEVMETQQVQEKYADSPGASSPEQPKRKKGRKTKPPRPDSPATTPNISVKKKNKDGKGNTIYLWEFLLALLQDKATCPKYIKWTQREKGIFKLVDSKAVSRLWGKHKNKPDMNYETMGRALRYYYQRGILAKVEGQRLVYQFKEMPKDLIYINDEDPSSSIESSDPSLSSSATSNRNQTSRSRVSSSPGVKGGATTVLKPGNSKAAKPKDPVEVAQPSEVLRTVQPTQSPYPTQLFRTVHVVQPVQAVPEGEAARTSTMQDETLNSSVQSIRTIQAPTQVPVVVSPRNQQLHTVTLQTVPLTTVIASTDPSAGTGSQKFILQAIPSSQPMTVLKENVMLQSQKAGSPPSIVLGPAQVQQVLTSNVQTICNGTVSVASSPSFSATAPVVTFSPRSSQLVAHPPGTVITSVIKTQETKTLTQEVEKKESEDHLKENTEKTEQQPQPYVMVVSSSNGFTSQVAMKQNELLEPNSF
Method in brief: as §1

[6] = biological target: T5, EHF (Homo sapiens, UniProt Q9NZC4 1-300)
T5 sequence: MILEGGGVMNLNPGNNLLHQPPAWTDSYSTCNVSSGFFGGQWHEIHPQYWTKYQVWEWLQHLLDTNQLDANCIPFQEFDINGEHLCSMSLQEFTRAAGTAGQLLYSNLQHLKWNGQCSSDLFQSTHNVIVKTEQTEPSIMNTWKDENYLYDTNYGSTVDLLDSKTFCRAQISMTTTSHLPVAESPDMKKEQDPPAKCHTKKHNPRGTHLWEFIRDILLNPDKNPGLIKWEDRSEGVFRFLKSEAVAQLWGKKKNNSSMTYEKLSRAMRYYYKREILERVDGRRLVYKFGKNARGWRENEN
Method in brief: as §1

[7] = biological target: SPI1 (Homo sapiens, UniProt P17947 1-270)
Method in brief: as §1

[8] = biological target: SPIB (Homo sapiens, UniProt Q01892 1-262)
Chain of SPIB (Q01892 whole entry): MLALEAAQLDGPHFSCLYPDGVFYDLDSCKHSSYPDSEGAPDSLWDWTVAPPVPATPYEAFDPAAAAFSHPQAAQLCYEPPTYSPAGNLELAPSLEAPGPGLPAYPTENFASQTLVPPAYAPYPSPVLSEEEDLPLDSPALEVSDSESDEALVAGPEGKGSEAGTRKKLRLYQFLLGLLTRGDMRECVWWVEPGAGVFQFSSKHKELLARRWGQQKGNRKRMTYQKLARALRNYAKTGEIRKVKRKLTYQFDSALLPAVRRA
Method in brief: as §1

[9] = biological target: T6, ELK3 (Homo sapiens, UniProt P41970 1-407)
T6 sequence: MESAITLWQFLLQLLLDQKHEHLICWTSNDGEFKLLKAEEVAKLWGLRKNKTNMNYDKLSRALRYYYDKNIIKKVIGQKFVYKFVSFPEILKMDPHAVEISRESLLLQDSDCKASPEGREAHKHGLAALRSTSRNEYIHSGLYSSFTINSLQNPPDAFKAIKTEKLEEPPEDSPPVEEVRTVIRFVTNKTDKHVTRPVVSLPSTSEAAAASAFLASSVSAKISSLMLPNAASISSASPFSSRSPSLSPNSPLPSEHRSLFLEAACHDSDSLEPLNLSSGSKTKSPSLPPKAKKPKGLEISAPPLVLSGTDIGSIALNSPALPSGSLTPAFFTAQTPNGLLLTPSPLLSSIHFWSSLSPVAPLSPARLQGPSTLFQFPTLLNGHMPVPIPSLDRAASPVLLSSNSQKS
Method in brief: as §1

Row | Sequence | binding signal [1] | binding signal [2] | binding signal [3] | binding signal [4] | binding signal [5] | binding signal [6] | binding signal [7] | binding signal [8] | binding signal [9]
1 | CTCATA | 1.39 fold enrichment (6-mer frequency, TF over GST control) | 1.48 fold enrichment (6-mer frequency, TF over GST control) | 1.36 fold enrichment (6-mer frequency, TF over GST control) | 1.3 fold enrichment (6-mer frequency, TF over GST control) | 1.38 fold enrichment (6-mer frequency, TF over GST control) | 1.27 fold enrichment (6-mer frequency, TF over GST control) | 1.43 fold enrichment (6-mer frequency, TF over GST control) | 1.48 fold enrichment (6-mer frequency, TF over GST control) | 1.34 fold enrichment (6-mer frequency, TF over GST control)
2 | GCCGAC | 1.19 fold enrichment (6-mer frequency, TF over GST control) | 1.23 fold enrichment (6-mer frequency, TF over GST control) | 1.21 fold enrichment (6-mer frequency, TF over GST control) | 1.17 fold enrichment (6-mer frequency, TF over GST control) | 1.1 fold enrichment (6-mer frequency, TF over GST control) | 1.05 fold enrichment (6-mer frequency, TF over GST control) | 1.05 fold enrichment (6-mer frequency, TF over GST control) | 1.18 fold enrichment (6-mer frequency, TF over GST control) | 1.15 fold enrichment (6-mer frequency, TF over GST control)
3 | TTCATA | 1.17 fold enrichment (6-mer frequency, TF over GST control) | 1.16 fold enrichment (6-mer frequency, TF over GST control) | 1.18 fold enrichment (6-mer frequency, TF over GST control) | 1.11 fold enrichment (6-mer frequency, TF over GST control) | 1.19 fold enrichment (6-mer frequency, TF over GST control) | 1.18 fold enrichment (6-mer frequency, TF over GST control) | 1.18 fold enrichment (6-mer frequency, TF over GST control) | 1.23 fold enrichment (6-mer frequency, TF over GST control) | 1.16 fold enrichment (6-mer frequency, TF over GST control)
4 | TACTAA | 1.2 fold enrichment (6-mer frequency, TF over GST control) | 1.23 fold enrichment (6-mer frequency, TF over GST control) | 1.36 fold enrichment (6-mer frequency, TF over GST control) | 1.29 fold enrichment (6-mer frequency, TF over GST control) | 1.28 fold enrichment (6-mer frequency, TF over GST control) | 1.3 fold enrichment (6-mer frequency, TF over GST control) | 1.25 fold enrichment (6-mer frequency, TF over GST control) | 1.23 fold enrichment (6-mer frequency, TF over GST control) | 1.24 fold enrichment (6-mer frequency, TF over GST control)
5 | CTTTAC | 1.24 fold enrichment (6-mer frequency, TF over GST control) | 1.43 fold enrichment (6-mer frequency, TF over GST control) | 1.51 fold enrichment (6-mer frequency, TF over GST control) | 1.31 fold enrichment (6-mer frequency, TF over GST control) | 1.4 fold enrichment (6-mer frequency, TF over GST control) | 1.38 fold enrichment (6-mer frequency, TF over GST control) | 1.4 fold enrichment (6-mer frequency, TF over GST control) | 1.41 fold enrichment (6-mer frequency, TF over GST control) | 1.47 fold enrichment (6-mer frequency, TF over GST control)
6 | CGACCG | 1.2 fold enrichment (6-mer frequency, TF over GST control) | 1.19 fold enrichment (6-mer frequency, TF over GST control) | 1.21 fold enrichment (6-mer frequency, TF over GST control) | 1.36 fold enrichment (6-mer frequency, TF over GST control) | 1.17 fold enrichment (6-mer frequency, TF over GST control) | 1.11 fold enrichment (6-mer frequency, TF over GST control) | 1.06 fold enrichment (6-mer frequency, TF over GST control) | 1.07 fold enrichment (6-mer frequency, TF over GST control) | 1.21 fold enrichment (6-mer frequency, TF over GST control)
7 | TTTGGT | 1.48 fold enrichment (6-mer frequency, TF over GST control) | 1.29 fold enrichment (6-mer frequency, TF over GST control) | 1.42 fold enrichment (6-mer frequency, TF over GST control) | 1.31 fold enrichment (6-mer frequency, TF over GST control) | 1.32 fold enrichment (6-mer frequency, TF over GST control) | 1.36 fold enrichment (6-mer frequency, TF over GST control) | 1.27 fold enrichment (6-mer frequency, TF over GST control) | 1.3 fold enrichment (6-mer frequency, TF over GST control) | 1.37 fold enrichment (6-mer frequency, TF over GST control)
